# About 18,000 (5.8%) of roughly 310,000 compounds were called active. Inconclusive results (about 22%) are left out. Calls come from the whole dose curve; as a rule, active = well fitted inhibition curve with a large enough effect; inconclusive = small, poorly fitted or top-dose-only effect, or another doubt; inactive = no such curve, though single readings can be large or run the other way. What follows is part of a selection rich in actives, with near analogues and random picks from the rest.
# Assay: Primary qHTS for delayed death inhibitors of the malarial parasite plastid, 48 hour incubation
# Conditions: P. falciparum luciferase growth in erythrocytes; series mostly up to 28.7 µM; activity change, negative = inhibition: at the top concentration
# Outline: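 First compound was added to culture medium, then infected red cells at 0.1% parasitemia and 2% hematocrit (final). After incubation at 37 C under 5% CO2, luciferase detection reagent was dispensed and light output recorded.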
# % is set by controls: 0 for no effect and ±100 for the full control effect; potency is the fitted concentration of half-maximal effect.
Structure (SMILES),"activity change, negative = inhibition",Potency
Cc1ccccc1OCCC(=O)OCC(=O)NCCc1ccc(S(N)(=O)=O)cc1,0% (inactive),
CCOc1cccc2cc(C(=O)OCC(=O)Nc3c(C)cccc3CC)c(=O)oc12,8.47% (inactive),
Cc1c(Cl)cccc1NC(=S)N(Cc1ccccc1)Cc1cccnc1,,10.4 µM (active)
CC1CCCC(C)N1C(=O)CSc1nnnn1C1CCCC1 (stereo not given),27.6% (inactive),
NC(=O)Cn1cc(/C=N\NS(=O)(=O)c2ccccc2)c2ccccc21,43.9% (inactive),
COc1ccc(C(=O)C2CCCN(Cc3cccn3-c3ccccn3)C2)c(C)c1 (stereo not given),,6.57 µM (active)
Cc1nn(-c2ccccc2)c(C)c1NC(=O)CCl,,4.65 µM (active)
O=C(CSc1nc(C2CC2)nc2ccccc12)Nc1cccc(O)c1,18.3% (inactive),
COc1cccc(NC(=O)N2CCC(NC(=O)C(Cc3cccc(C)c3)NC(C)=O)CC2)c1 (stereo not given),-8.06% (inactive),
COC(=O)c1ccc(COC(=O)c2cnc(Cl)c(Cl)c2)cc1,30.7% (inactive),
O=C(Nc1c2c(nc3ccccc13)CCCC2)c1ccccc1Br,2.38% (inactive),
COc1ccc(Cc2cc(-c3ccc(F)cc3)n[nH]c2=O)cc1,5% (inactive),
O=C(N/N=C\c1cc2c(cc1Cl)OCO2)c1ccc(Br)s1,9.16% (inactive),
CC1CCCCC1NC(=O)CCS(=O)(=O)c1ccc2c(c1)NC(=O)CO2 (stereo not given),9.15% (inactive),
CCOc1ccc(N(CC(=O)NCC2CCCO2)S(=O)(=O)c2ccc(C)cc2)cc1 (stereo not given),19.1% (inactive),
COC(=O)C1=C(O)/C(=C/c2ccc(OCC(=O)Nc3ccccc3)cc2)N=C1C,-10.6% (inactive),
COc1ccc(S(=O)(=O)N(CC(=O)N/N=C/c2ccc(C(=O)O)cc2)Cc2ccccc2)cc1OC,-7.28% (inactive),
Cc1ccc2c(c1)N(CC(=O)NCC1CCCO1)C(=O)CO2 (stereo not given),4.3% (inactive),
CC(Sc1nnc(C2CC2)n1C1CC1)C(=O)Nc1ccc(C(N)=O)cc1 (stereo not given),5.56% (inactive),
Cc1ccc(Cn2c(C)nc3c(c2=O)c2nc4ccccc4nc2n3Cc2ccco2)cc1,,5.86 µM (active)
CCN1C(=O)[C@@H]2[C@@H](c3ccc(-c4cccc(Cl)c4)cc3)N3CCC[C@@]3(C(=O)OC)[C@@H]2C1=O,,11.7 µM (active)
Cc1ccc2nc3c(cc(C(=O)NCCc4ccccc4)c(=N)n3CC3CCCO3)c(=O)n2c1 (stereo not given),,2.08 µM (active)
Cc1cccc(NC(=O)c2sc3nc(N4CCOCC4)c4c(c3c2N)CCCC4)c1,24.7% (inactive),
O=C(NCC(c1cccs1)N1CCOCC1)c1cc(Cl)ccc1[N+](=O)[O-] (stereo not given),-1.55% (inactive),
COc1ccc(C(CNC(=O)c2ccc(S(=O)(=O)Nc3ccccc3F)cc2)N(C)C)cc1 (stereo not given),21.9% (inactive),

Structure (SMILES),"activity change, negative = inhibition",Potency
N#CCCN(C(=O)COC(=O)c1ccc(S(=O)(=O)N2CCCCCC2)cc1)c1ccccc1,-10.5% (inactive),
C#Cc1ccc([C@@H]2C=C(C(=O)O)O[C@H](OCCCCO)C2)cc1,43.4% (inactive),
O=C(CCCCCn1c(=S)[nH]c2ccsc2c1=O)NC1CCCCC1,-9.79% (inactive),
COc1ccc2c(c1)c1nc3n(c(=O)c1n2CC(=O)Nc1ccccc1)CCS3,29.3% (inactive),
CCN1CCN(c2c(Cl)cccc2NC(=O)c2ccc(Br)o2)CC1,0% (inactive),
COC(=O)c1c(NC(=O)C(=O)N2CCCCC2)sc2c1CC(C)(C)OC2,-25.4% (inactive),
CCc1nc2nc(C)c(NS(=O)(=O)c3ccc4c(c3)CCCC4)c(=O)n2[nH]1,8.15% (inactive),
Cc1cc(NC(=O)CCS(=O)(=O)c2ccc(F)cc2)no1,-24.6% (inactive),
CCCCCn1c(=O)[nH]c2cc(C(=O)NCCCN3CCCCC3C)ccc2c1=O (stereo not given),,9.28 µM (active)
O=S1(=O)CCO[C@H]2Cc3ccccc3[C@H]2N1Cc1ccccc1,0.289% (inactive),
CCOC(=O)N1CCN(S(=O)(=O)c2ccc(OC)cc2)CC1,-4.19% (inactive),
Cc1cccc(/C=N/NC(=O)CNc2cccc3ccccc23)n1,26.1% (inactive),
COc1ccc(C)cc1N(CC(=O)NC(C)c1ccccc1)S(C)(=O)=O (stereo not given),-4.34% (inactive),
CC(=O)Nc1ccc(S(=O)(=O)NC2Cc3ccccc3C2)cc1,-8.94% (inactive),
CCN(CC(=O)Nc1ccc(NC(C)=O)cc1)C(=O)C1CC(=O)N(Cc2ccc(C)cc2)C1 (stereo not given),3.06% (inactive),
CCCCCCC(=O)Nc1nc(C)c(-c2csc(Nc3cc(Cl)ccc3OC)n2)s1,,4.65 µM (active)
CN(Cc1cccc2ncccc12)C(=O)CC1C(=O)NCCN1Cc1ccc(F)cc1 (stereo not given),-6.35% (inactive),
Cc1cc(N2C(=O)C(O)=C(C(=O)c3ccc(C)o3)C2c2ccc(OCc3ccccc3)cc2)no1 (stereo not given),5.29% (inactive),
COc1ccccc1C(=O)NC(CCSC)C(=O)N1CCN(C(C)=O)CC1 (stereo not given),0% (inactive),
CCCn1nc(NC(=O)C(C)C)c2cc3cc(OC)ccc3nc21,,11.7 µM (active)
CC(C)C(c1nnnn1C1CCCC1)N1CCN(c2ccccc2F)CC1 (stereo not given),8.47% (inactive),
Cc1ccc(NS(=O)(=O)c2ccc(C(=O)NCCCN3CCOCC3)cc2)cc1,4.35% (inactive),
O=C1N=C(N2CCc3ccccc3C2)S/C1=C\c1ccc(O)cc1,,7.38 µM (active)
O=c1[nH]cnc(O)c1C(c1ccc(F)cc1)c1c(O)nc[nH]c1=O,-0.229% (inactive),
CCOC(=O)c1ccc2[nH]c3c(c2c1)CCCC3NC=O (stereo not given),3.34% (inactive),

# From PubChem BioAssay AID504832 (National Center for Advancing Translational Sciences (NCATS), 2011)
